Structures are written as SMILES. Among all 370,000 compounds or so, about 2,000 (0.54%) were called active. What follows is part of a selection rich in actives, with near analogues and random picks from the rest. Unmarked numbers belong to inactive results. No stated cut-off is given here; in the data, active means inhibition above about 30%; inactive means the rest.

In this assay the test system is Crimean-Congo hemorrhagic fever virus L polyprotein viral ovarian tumor (vOTU) protease domain. The assay is described as follows: CCHFV vOTU protease inhibitors, primary screen, biochemical, Pep-AMC substrate, fluorescence (AID 651958). Further: 0% = vehicle wells with enzyme and 100% = no enzyme wells. The following applies: at 11.5 µM, active compounds read high.
In general, inhibition refers to the change of the read-out against control, counted positive when it falls. Regarding `CC(C)[C@@H](C(=O)O)N(Cc1cccc(CN([C@H](C(=O)O)C(C)C)S(C)(=O)=O)c1)S(C)(=O)=O`, the inhibition was 1.18%.

As for `Cc1ccc(N(CCC(=O)O)S(=O)(=O)c2cccc(C(F)(F)F)c2)cc1`, the inhibition is -2.86%. For `COc1cccc(NC(=O)C(=O)c2cn(CC(=O)N3CCOCC3)c3ccccc23)c1`, the inhibition is 40.2% (active). Regarding `CCc1ccc(NC(=O)CN2C(=O)COc3ccc(S(=O)(=O)N4CCCC4)cc32)cc1`, the inhibition is -0.54%. In the case of `CC(C)(C)c1ccc(S(=O)(=O)NCC2CCN(C(=O)C(=O)c3cc4ccccc4o3)CC2)cc1`, the inhibition was 41.9% (active). Turning to `O=C(N/N=C/c1ccc(O)c(O)c1)C1c2ccccc2Oc2ccccc21`, the inhibition is 4.82%. With `CC1(Cc2cccc(C#N)c2)C(=O)Nc2ccc(-c3cccc(C(F)(F)F)c3)cc21` (stereo unspecified), the inhibition is 21.6%. Take `CC1(C)S[C@@H]2[C@H](NC(=O)COc3ccccc3)C(=O)N2C1C(=O)OCc1ccccc1` (stereo partly specified): the inhibition is 3.3%. Next, `COCCCNS(=O)(=O)c1cccc(S(=O)(=O)c2cccc(S(=O)(=O)NCCCOC)c2)c1`: -10.2%; `C=CCC[C@@H](CCCCC)OC(=O)/C=C/[C@@H](O)[C@H](O)C[C@H](O)CC=C`: 32.8% (active); `CCCCN=C1C([N+](=O)[O-])=CC=C2C1=NC1(CCCCC1)N2O`: 9.17%.

As to `Cc1ccc(C(=O)CN2C(=O)NC3(CCc4ccccc43)C2=O)c(C)c1` (stereo unspecified), the inhibition was -4.9%. `FC(F)(F)c1cc(C(F)(F)F)c2ccc(N3CCN(c4ccccc4)CC3)nc2n1`: the inhibition is -0.35%. For `Clc1ccc(C(Cn2ccnc2)OCc2ccsc2Cl)c(Cl)c1` (stereo unspecified), the inhibition is 9.88%. As for `O=C(Nc1cc(S(=O)(=O)N2CCOCC2)ccc1N1CCOCC1)c1c(F)cccc1Cl`, the inhibition is 8.3%.

As to `CC(C)c1ccc(Nc2ncccc2C#N)cc1`, the inhibition was 7.01%. Take `CCCCNC(=O)C1CCC(=O)N1CCc1ccccc1` (stereo unspecified): the inhibition was 0.15%. For the molecule `CCN(CC)CCn1c(=S)[nH]c2ncccc2c1=O`, the inhibition was 3.47%. Under `CCOc1ccc(C(=O)Nc2ccc(S(=O)(=O)NCC3CCCO3)cc2)cc1OCC` (stereo unspecified) stands 35% (active). Consider `COc1ccc(C(CNC(=O)COc2ccccc2OC)N2CCCCC2)cc1` (stereo unspecified), for which the inhibition was 0.37%. As to `O=C(Cc1ccc(NC(=O)C2CCCN(C(=O)CCc3ccccc3)C2)cc1)Nc1ccc(C(=O)N2CCOCC2)cc1` (stereo unspecified), the inhibition was 23.1%.

Regarding `CCCc1ccc(-c2c(C)sc(NC(=O)c3ccnn3C)c2C#N)cc1`, the inhibition was 13%.

On to `Cc1ccc(S(=O)(=O)N2CCOCC2)cc1C(=O)NC(=S)N(Cc1ccccc1)C(C)C`, for which the inhibition is -6.59%.

Regarding `COc1cccc(CNC(=O)CCC2CCCN(C(=O)c3ccoc3C)C2)c1` (stereo unspecified), the inhibition was -3.63%. As for `CCOc1cc(NC(=O)c2ccccc2C(=O)O)c(OCC)cc1NC(=O)c1ccccc1F`, the inhibition was 35.5% (active). Next, `COc1ccc(C(=O)/C=C/c2ccc(-c3ccccc3)cc2)cc1CSCC(=O)O`: 29.8% (active); `COc1cccc(NC(=O)Nc2nnc(N3CCCCC3C)s2)c1` (stereo unspecified): 8.79%.

Turning to `COC(=O)Cc1ccc(OC2(C)CCN(Cc3ccc4c(c3)OCCO4)C2)cc1` (stereo unspecified), the inhibition was 0.88%. As to `Cc1ccc(OC(=O)c2c(C)nn(-c3ccccc3)c2C)cc1`, the inhibition was -6.31%. Under `O=C(/C=C/c1cccs1)c1cc(Cl)ccc1OC(=O)N1CCOCC1` stands 10.7%; under `Clc1ccc(C2=CSC3=Nc4cccc5cccc(c45)N23)cc1`, 103% (active); under `C=CCSC1=C(C#N)C(c2cc(Br)c(O)c(OC)c2)CC(=O)N1` (stereo unspecified), -4.94%. Turning to `COc1ccc2c(c1)C(C)=CC(C)(C)N2C(=O)CNCc1ccc2c(c1)OCO2`, the inhibition is -2.62%. On to `Cc1ccc(CN2CCCCC(NC(=O)C3CCCCC3)C2=O)cc1` (stereo unspecified), for which the inhibition was 6.33%. Regarding `CCc1ccc(OC(C)C(=O)Nc2ccc(S(=O)(=O)Nc3cc(C)on3)cc2)cc1` (stereo unspecified), the inhibition was 7.95%.

In the case of `Oc1ccc(/C=N/Nc2ccc(C(F)(F)F)cn2)cc1O`, the inhibition was 31.3% (active). Regarding `Cc1ccc(NC(=O)CN(C)Cc2ccc(F)cc2)c([N+](=O)[O-])c1`, the inhibition was -3.76%.

Turning to `CC(C)CN1CCC1(C)C(=O)Nc1ccc(OC(F)F)cc1` (stereo unspecified), the inhibition is 15.4%. `Cc1ccc(C)c(OCCC(=O)OCC(=O)NC(=O)NCc2ccccc2)c1`: the inhibition is 0.04%. Next, `CC(C)c1c(CN(C)C(C)Cc2ccccc2)n(C)n(-c2ccccc2)c1=O` (stereo unspecified): 3.82%; `CCOC(=O)c1ccc(Nc2cc3ccccc3c(=O)[nH]2)cc1`: 94.2% (active). For `CC(C(=O)Nc1ccc(Cl)cc1Cl)N1CC=C(c2ccccc2)CC1` (stereo unspecified), the inhibition is -3.9%. Consider `Cc1nc(N)nc(SCc2ccc([N+](=O)[O-])cc2)c1N`, for which the inhibition is -13.9%. With `O=C(NCc1ccc(F)cc1)c1cc(C2CCCCN2C(=O)c2cccs2)on1` (stereo unspecified), the inhibition is -3.47%. On to `CN(CC1CCCO1)S(=O)(=O)c1ccc(C(=O)Nc2ccc(F)cc2)cc1` (stereo unspecified), for which the inhibition is 5.87%. Take `COc1ccc2c(c1)[C@H]1[C@H](CO2)[C@H](c2ccccc2)[C@]2(C)C(=O)Nc3cc(F)c(F)cc3C(=O)N12`: the inhibition was 0.66%. In the case of `Cc1ccnc(NS(=O)(=O)c2ccc(NC(=O)c3ccc(S(=O)(=O)N(C)C)cc3)cc2)n1`, the inhibition is -12.8%.

For `Cc1cc(C(=O)N/N=C/c2ccc(O)c([N+](=O)[O-])c2)c(C)n1-c1ccc(F)cc1`, the inhibition was 45.6% (active).

`CC(C(=O)N=Nc1c(O)n(C)c2ccc(Br)cc12)n1cnc2ccccc2c1=O` (stereo unspecified): the inhibition was -4.46%. Under `CCCCC[C@@H]1C=C(C(=O)OCC)[C@H](c2ccccc2)N1S(=O)(=O)c1ccc(C)cc1` stands 11%. For `O=C(NC1=CC(=O)c2ccccc2C1=O)c1ccccc1`, the inhibition is 101% (active). On to `O=c1ccn([C@@H]2O[C@H](CNS(=O)(=O)c3cc4ccccc4s3)[C@@H](O)[C@H]2O)c(=O)[nH]1`, for which the inhibition was -7.44%.

As for `CCc1cc(C(=O)N(CC)CC(=O)Nc2c(F)cccc2F)sc1C`, the inhibition is 19.1%.

Turning to `COc1cc2c(cc1OC)C(c1cccc([N+](=O)[O-])c1)=NCC2`, the inhibition was 10.7%. As for `Cc1ccc(S(=O)(=O)/N=C2\C=C(NS(=O)(=O)c3ccc(C)cc3)C(=O)c3ccccc32)cc1`, the inhibition was 77.7% (active).

Consider `Oc1c(C=Nc2cccc3nsnc23)ccc2ccccc12`, for which the inhibition is 86% (active). Regarding `CN1OC[C@@H]2CN(C(=O)c3cccnc3)[C@H](c3ccc(N4CCCCC4)cc3)C[C@@H]21`, the inhibition was -0.01%. For `O=C(CSc1nnc(COc2ccccc2)n1Cc1ccco1)c1ccc2ccccc2c1`, the inhibition was 7.39%. As for `COc1ccc2c(c1)CCc1cn3ncc(C#N)c3nc1-2`, the inhibition is -345%. As to `COc1ccc(NC(=O)C[C@H]2C(=O)N(CCc3ccccc3)C[C@@H]2C)cc1`, the inhibition was 29.5% (active). Next, `Cc1ccc(NC(=O)c2ccc(S(=O)(=O)NCC3CCCO3)cc2)cc1C` (stereo unspecified): -7.16%; `CC1CCCN(c2ccc(C(=O)NCCc3ccccc3)cn2)C1` (stereo unspecified): -7.43%; `CC(=O)OCc1cc(=O)n(C)c(=O)n1C`: -3.25%. Next, `O=C(COCc1cc(-c2ccc3c(c2)OCO3)on1)N1CCN(c2cccc(Cl)c2)CC1`: 7.08%; `COc1ccc(CNCCCNCc2ccc(OC)c(OC)c2)cc1OC`: 5.96%; `Cc1ccc2c(c1)C(c1ccccc1)N(C(=O)c1ccc(S(=O)(=O)N3CCOCC3)cc1)CC(=O)N2` (stereo unspecified): -6.16%. Take `N#Cc1c(N)nc2c(c1N)CC(C(F)(F)F)O2` (stereo unspecified): the inhibition is -10.2%. `CCn1c(SCC(=O)NC2=NCCS2)nnc1C(C)NC(=O)c1ccccc1F` (stereo unspecified): the inhibition was 0.18%. Take `Cc1nc2c(C(=O)NCc3cccs3)cnn2c(C)c1Cc1ccc(F)cc1`: the inhibition is 4.83%. On to `CCN(CC(=O)Nc1c(F)cccc1F)C(=O)c1ccc(-c2ccccc2)cc1`, for which the inhibition is -7.05%. Under `CCC(C)CCN1CCN=C1N(C)C` (stereo unspecified) stands 10.6%.

The values are drawn from PubChem BioAssay AID651958 (The Scripps Research Institute Molecular Screening Center, 2012).
